# Measurements from PubChem BioAssay (NCI).
# This is part of a sample that, as a whole, favours compounds with a hit. Of some 79,000 tested, about 15% had one in any assay. Unmarked numbers belong to inactive results. Calls of active or inactive are those of the source. Rule as the data show it: active = growth inhibition above about 70%; inactive = the rest.
# Tests used:
# [1] = NCI Yeast Anticancer Drug Screen. Data for the rad50 strain (AID 155);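 also: 0% = growth of vehicle-only cultures of the same strain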; conditions: S. cerevisiae rad50 strain growth inhibition, active compounds read high
# Procedure, shortened: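 Vehicle-treated cultures provide the reference for the growth inhibition reported for compound-exposed, repair-deficient yeast.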
# [2] = NCI Yeast Anticancer Drug Screen. Data for the mec2-1 strain (AID 157); conditions: S. cerevisiae mec2-1 strain, active compounds read high
# Procedure, shortened: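 Test agents were screened against the mec2-1 yeast strain, with defined DNA repair or cell cycle alteration. Growth was scored as inhibition against vehicle-only controls.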
# [3] = NCI Yeast Anticancer Drug Screen. Data for the sgs1 mgt1 strain (AID 161);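 also: 0% = growth of cultures given vehicle only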; conditions: S. cerevisiae sgs1 mgt1 strain, active compounds read high
# Procedure, shortened: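 Read-out: growth inhibition vs vehicle controls. Cells: mutant yeast strain deficient in DNA damage repair.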
# [4] = NCI Yeast Anticancer Drug Screen. Data for the cln2 rad14 strain (AID 165);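 also: 0% = growth equal to vehicle treated cultures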; conditions: S. cerevisiae cln2 rad14 strain, active compounds read high
# Procedure, shortened: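 Growth of compound-exposed yeast (cln2 rad14 genotype) measured and expressed as inhibition relative to vehicle.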
# [5] = NCI Yeast Anticancer Drug Screen. Data for the bub3 strain (AID 167); conditions: S. cerevisiae bub3 mutant strain, active compounds read high
# Procedure, shortened: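 Mutant yeast screening strain plus compound; vehicle-treated cultures serve as the 0% inhibition reference.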
# [6] = NCI Yeast Anticancer Drug Screen. Data for the mlh1 rad18 strain (AID 175); conditions: S. cerevisiae mlh1 rad18 strain growth inhibition, active compounds read high
# Procedure, shortened: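 In this whole-cell yeast screen, a strain with altered DNA damage repair is challenged with compound, and its growth is measured against matched vehicle-treated controls.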
# [7] = at 5.0 µM (retest, dose inferred, filed as 0.5)
# [8] = at 50.0 µM (retest, dose inferred, filed as 5.0)
Structure (SMILES),"growth inhibition [1, 7]","growth inhibition [1, 8]",growth inhibition ([1]; at 50.0 µM),"growth inhibition [2, 7] [%]","growth inhibition [2, 8]",growth inhibition ([2]; at 50.0 µM),"growth inhibition [3, 7] [%]","growth inhibition [3, 8]",growth inhibition ([3]; at 50.0 µM),"growth inhibition [4, 7] [%]","growth inhibition [4, 8]",growth inhibition ([4]; at 50.0 µM),"growth inhibition [5, 7]","growth inhibition [5, 8]",growth inhibition ([5]; at 50.0 µM),"growth inhibition [6, 7] [%]","growth inhibition [6, 8]",growth inhibition ([6]; at 50.0 µM)
CC(=O)N1C/C(=C\c2ccccc2)C(=O)/C(=C/c2ccccc2)C1,60%,87% (active),84.9% (active),47,92% (active),82.7% (active),46,98% (active),79.5% (active),35,88% (active),67.5%,47%,91% (active),87.8% (active),62,96% (active),78.9% (active)
CCC1(CC)COC(C)(C(=O)O)OC1,-155%,-176%,56.9%,-50,-62%,11.1%,-68,-69%,-2.95%,-51,-77%,-41.4%,-65%,-71%,6.2%,-127,-168%,-6.2%
N#CC1CCCC(Cc2ccccc2)(c2ccccc2)C1=O (stereo not given),-4%,93% (active),98.8% (active),-3,95% (active),98.1% (active),-2,95% (active),98.3% (active),-1,70% (active),95% (active),10%,96% (active),98.7% (active),-6,96% (active),97.6% (active)
O=C(O)/C=C/c1c2ccccc2cc2ccccc12,41%,96% (active),97.1% (active),16,98% (active),96.5% (active),27,97% (active),94.7% (active),9,96% (active),96.9% (active),71% (active),96% (active),97.3% (active),47,97% (active),97.5% (active)
COc1cc(O)c2c(c1)C(=O)c1cc3c(c(O)c1C2=O)C(OC1OC(C)C(O)C(O)C1OC)C(OC)C(C)(O)C3=O (stereo not given),95% (active),99% (active),92.5% (active),35,99% (active),93.4% (active),35,99% (active),93.7% (active),12,99% (active),89.9% (active),15%,99% (active),93.3% (active),58,99% (active),92.8% (active)
Cc1cc(NC(=S)SCc2ccc(Cl)cc2)ccc1Br,35%,98% (active),91.3% (active),26,99% (active),92.7% (active),47,99% (active),91.3% (active),37,99% (active),88.8% (active),55%,100% (active),91.2% (active),25,99% (active),91.2% (active)
O=C(O)c1cccc2c1Oc1c(cccc1C(=O)O)S2,3%,1%,98.3% (active),0,9%,98.2% (active),0,3%,98.3% (active),2,6%,98.2% (active),1%,1%,98.8% (active),2,-2%,98.5% (active)
COC1OC(CN=[N+]=[N-])C(OC(=O)c2ccccc2)C(OC(C)=O)C1OC(C)=O (stereo not given),-3%,-3%,7.35%,-24,23%,9.8%,-192,-1%,18.1%,2,-2%,0%,61%,73% (active),80% (active),13,13%,18.2%
CC(C)N(CCO)CC(O)Cn1cnc2c(N)ncnc21 (stereo not given) (tested in a mixture with another compound),-17%,0%,-37.5%,-9,-8%,7.75%,-14,1%,-15.6%,-18,-6%,40.2%,-8%,-6%,-4.65%,-8,-5%,43%
CC(CO)(CO)Cc1ccccc1,1%,-6%,96.5% (active),-2,6%,97.9% (active),0,-5%,80.5% (active),-3,-4%,92.3% (active),-1%,1%,94% (active),2,-3%,93.2% (active)
